PubChem BioAssay AID504692 (The Scripps Research Institute Molecular Screening Center, 2011)
In all, about 340,000 compounds went through this assay and about 2,000 (0.59%) were called active. Many of the other results were omitted from the sample, so actives are more common in it than they were. Unmarked numbers belong to inactive results. Rule as the data show it: active = activation mostly above about 9.5% (no sharp cut-off); inactive = mostly below about 7.6%.

molecular target: 5-hydroxytryptamine receptor 5A (Homo sapiens) (UniProt P47898); experiment: activation of human 5-HT5A receptor – cell-based, luminescence, full-deck HTS, counter-screen for OPRM1-OPRD1 heterodimer agonist project, primary screen (AID 504692); conditions: HTR5A agonist assay, at 9.3 µM, hits give high values;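 also: 0% = cells with vehicle only and 100% = reference agonist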
Sequence (P47898 whole entry, looked up): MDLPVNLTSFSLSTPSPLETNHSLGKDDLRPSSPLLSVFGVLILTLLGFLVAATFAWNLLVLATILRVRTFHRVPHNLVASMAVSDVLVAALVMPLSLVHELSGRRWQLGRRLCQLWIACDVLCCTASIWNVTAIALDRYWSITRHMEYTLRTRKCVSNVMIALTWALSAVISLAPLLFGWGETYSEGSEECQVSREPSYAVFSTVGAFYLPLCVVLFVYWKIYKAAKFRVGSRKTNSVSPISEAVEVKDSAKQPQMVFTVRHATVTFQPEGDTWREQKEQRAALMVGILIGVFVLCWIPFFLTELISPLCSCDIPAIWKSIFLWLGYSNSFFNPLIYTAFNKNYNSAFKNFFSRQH

Structure (SMILES) | activation
CC(C)(C)C1C/C(=C/c2ccco2)C(=O)/C(=C/c2ccco2)C1 (configuration not stated) | 10.1% (active)
COc1cccc(OC)c1C(=O)N1CCN(Cc2cccnc2)CC1 | 3.95%
Cn1c(=O)[nH]c(=O)c2c1nc(N(CCO)Cc1ccccc1)n2Cc1ccccc1Cl | -3.62%
O=C(Nc1ccccc1Cc1ccccc1)c1ccc2c(c1)SC1=NS(=O)(=O)CCN12 | 6.02%
CCc1nnc(NC(=O)c2cc(S(=O)(=O)N3CCCCC3)ccc2C)s1 | 3.55%
COc1ccc2c(CC(=O)OCC(=O)Nc3ccccc3[N+](=O)[O-])coc2c1 | -1.41%
COc1ccc(/C=N/NC(=O)c2ccncc2)cc1CN1CCCc2ccccc21 | 1.74%
Cc1ccc(NC(=O)COc2ccc(/C=C3/NC(=O)NC3=O)cc2)cc1 | 1.1%
CCCn1c(SCC(=O)Nc2c(C)cccc2C)nnc1C(C)C | -3.62%
COc1ccc(S(=O)(=O)N2CCOC2CNC(=O)C(=O)NCc2ccncc2)cc1OC (configuration not stated) | 1.9%
CCOC(=O)c1c(-c2ccc(-c3ccccc3)cc2)csc1NC(=O)CCC(=O)O | 9.5% (active)
CCn1c(C(C)C)n[nH]c1=S | 1.98%
CNS(=O)(=O)c1cccc(C(=O)OCCCC(=O)c2ccccc2)c1 | 2.3%
CCc1cc2c(NC3CCCC3)ncnc2s1 | 0.57%
O=C(NCC(F)(F)F)Nc1nnc(C(F)(F)F)s1 | 4%
CCC(C)[C@@H](C(=O)N1CCNCC1)n1cc(CCCCN)nn1 (some centres not stated) | -1.58%
Cc1ccc2c(C)c(C(=O)N3CCC(N4CCC(C(=O)NC5CC5)CC4)CC3)oc2c1 | -4.49%
Cc1cccc(CCNS(=O)(=O)c2ccc3c(c2)NC(=O)CO3)c1 | -0.45%
COC(=O)c1cc(S(=O)(=O)N2CCN(c3cc(C)ccc3C)CC2)c[nH]1 | 14.8% (active)

Structure (SMILES) | activation
O=C(CN1C(=O)C2C3C=CC(C3)C2C1=O)NCCc1ccccc1Cl (configuration not stated) | -1.28%
CCCCCCCCCCOC(=O)Cn1c(COc2ccc(C)cc2)[n+](C)c2ccccc21 | 9.74% (active)
O=S(=O)(c1ccc(Sc2nnc3ccccn23)nc1)N1CCOCC1 | 2.94%
Cc1ccc(S(=O)(=O)N(Cc2cccc([N+](=O)[O-])c2)C(=O)N2CCN(C)CC2)cc1 | 0.8%
Cc1onc(C(=O)Nc2ccc3c(c2)OCO3)c1[N+](=O)[O-] | 14.2% (active)
O=C(COC(=O)c1cc[n+]([O-])cc1)Nc1ccc(Cl)c(C(F)(F)F)c1 | 3.73%
O=C(CNS(=O)(=O)c1cccc(C(F)(F)F)c1)Nc1ccccc1F | -1.06%
CS(=O)(=O)c1ccc2c(c1)SC1=NC(=O)/C(=C/c3ccco3)C(=N)N12 | 3.34%
OCC1(CO)CC2(C1)CC(CO)(CO)C2 | -2.41%
COc1ccc(Cl)cc1NC(=O)C(C)N1CCc2ccccc21 (configuration not stated) | 1.38%
O=C(Cc1ccc(Br)cc1)N1CCN(c2ccccn2)CC1 | 0.82%
CC(=O)N1CCN(S(=O)(=O)c2c(F)cc(F)c(Cl)c2F)CC1 | 11.6% (active)
Cc1ccc(C)c(N2CCN(S(=O)(=O)c3ccc4c(c3)oc(=O)n4C)CC2)c1 | 0.11%
CC(=O)COc1ccc2c(-c3ccccc3)cc(=O)oc2c1 | 15.1% (active)
CC1(C)C(C=C(Cl)Cl)C1C(=O)N(Cc1ccc(Cl)cc1)C1CCS(=O)(=O)C1 (configuration not stated) | 0.53%
CCOC(=O)CC1=CC(=O)Nc2ccccc2N1 | 6.62%
COc1cccc(/C=N/NC(=O)c2[nH]nc3c2CCc2ccccc2-3)c1O | 18.3% (active)
CCc1ccc(OCC(=O)OC(C)C(=O)NC2CC2)cc1 (configuration not stated) | 1.16%
CC(C)OC(=O)c1sc2nc3c(cc2c1N)C(=O)CCC3 | 5.9%

Structure (SMILES) | activation
Cc1ccc2nc(-c3ccncc3)cc(C(=O)Nc3ccc4c(c3)OCCO4)c2c1 | 12.6% (active)
CC(C=Cc1ccccc1)=NNS(=O)(=O)c1ccc([N+](=O)[O-])cc1 | 2.51%
COc1ccccc1CNS(=O)(=O)CC12CCC(CC1=O)C2(C)C (configuration not stated) | -5.29%
COc1ccc(C(=O)NC(C)CCc2ccccc2)c(OC)c1 (configuration not stated) | 3.2%
CC(C)CNS(=O)(=O)c1ccc(CCC(=O)NCc2ccc(Cl)cc2)cc1 | 0.62%
Fc1ccccc1-c1cc2cc3c(cc2cn1)OCO3 | 7.94%
CCN(CC)CCNS(=O)(=O)c1ccc(/C=C/C(=O)O)cc1 | 6.16%
O=C(Nc1cccc(S(=O)(=O)N2CCCC2)c1)c1cncc(Br)c1 | 0.81%
CC(=O)Nc1ccc(N2C(=O)C3C4CC(=O)C(c5ccccc54)C3C2=O)cc1 (configuration not stated) | -1.72%
N#CCCN(C(=O)COC(=O)c1ccc2c(c1)OCCO2)c1ccccc1 | 5.45%
CCOc1ccc2[nH]c(=O)c(CN(CCCO)C(C)=O)cc2c1 | 4.2%
CCc1ccc(CNC(=O)C2CCN(c3nnc(C)c4c(C)n(-c5ccc(C)cc5)nc34)CC2)cc1 | 11.9% (active)
COc1cc2c(-c3ccc4c(c3)OCO4)c(-c3ccsc3)oc(=O)c2cc1OC | 15.3% (active)
CCCNC(=S)NC1CC2CCCC(C1)N2CC(C)C (configuration not stated) | 4.6%
O=S(=O)(NCCCCCCNS(=O)(=O)c1c(F)cccc1F)c1ccc2c(c1)OCCO2 | 2.32%
CC1CC(C)CN(C(=O)C2CC(=O)N(c3ccc(F)cc3)C2)C1 (configuration not stated) | 5.22%
OCCC1CN(Cc2cccc(OC3CCCC3)c2)CCN1Cc1ccsc1 (configuration not stated) | 0.37%
CC(=O)c1cccc(NC(=O)C2CCN(C(=O)c3ccccc3Cl)CC2)c1 | 1.54%
O=C(Nc1ccc2c(c1)OCO2)C1CC1(Cl)Cl (configuration not stated) | 12.7%
